Assay outcomes: PubChem BioAssay, Paczesny and Yang Labs, IUPUI and University of Michigan
ST2 IL33 inh: blocks human ST2 binding to IL-33. inhibition, % for hits at 17 µM. 2.3% of 78,000 active. Q01638. AlphaLISA ST2-Fc/biotin-IL-33 interaction, 1 h; in the data active = inhibition above about 30%
Target sequence (Q01638 whole entry, looked up): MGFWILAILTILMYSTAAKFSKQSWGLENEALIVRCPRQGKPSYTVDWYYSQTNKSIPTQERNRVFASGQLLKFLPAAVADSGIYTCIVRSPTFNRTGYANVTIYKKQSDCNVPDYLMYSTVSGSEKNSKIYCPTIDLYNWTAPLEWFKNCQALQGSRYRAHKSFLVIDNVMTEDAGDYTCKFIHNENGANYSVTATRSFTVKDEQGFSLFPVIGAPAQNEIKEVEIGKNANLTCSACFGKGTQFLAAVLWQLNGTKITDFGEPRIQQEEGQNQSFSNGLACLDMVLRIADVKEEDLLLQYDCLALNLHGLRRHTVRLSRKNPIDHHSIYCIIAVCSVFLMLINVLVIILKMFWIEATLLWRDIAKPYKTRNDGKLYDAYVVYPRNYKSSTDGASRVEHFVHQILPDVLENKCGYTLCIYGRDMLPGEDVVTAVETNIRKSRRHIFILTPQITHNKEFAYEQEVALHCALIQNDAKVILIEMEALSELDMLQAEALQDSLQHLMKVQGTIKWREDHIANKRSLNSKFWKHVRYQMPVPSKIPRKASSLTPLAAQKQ
Hits are given with their value; . = inactive; ! = not active in a repeat. The entries come from a sample that favours hits as a whole.

SMILES	ST2 IL33 inh
CC(C)OCCCNC(=O)CN1C(=O)/C(=C\c2ccc(C(F)(F)F)cc2)Sc2ccccc21	.
COc1ccc2c(c1)c(C(=O)CN1CCOCC1)c(C)n2C	.
Cc1cc(=O)c(C(=O)NCc2cccnc2)c2n1-c1ccccc1SC(c1ccc(F)c(F)c1)C2 (stereo not given)	.
COc1cc(/C=C2\C(=O)Nc3ccc(Br)cc32)cc(Br)c1O	.
COc1ccc(O)c(C2=Nc3ccccc3N=C(c3ccc(F)cc3)C2)c1	32%
COc1ccccc1/C=C/C1=NC(=C\c2cccc(Cl)c2Cl)/C(=O)O1	.
COc1ccc(/C=C2\C=C(c3ccc(Br)cc3)OC2=O)cc1[N+](=O)[O-]	.
O=C(CCC(=O)NC1CCCC1)NC1CCCC1	.
CCCc1cc(C(=O)N2CCC3(CCCN(CCOC)C3=O)C2)no1 (stereo not given)	.
COc1ccc(C=Nc2sc3c(c2C#N)CCCC3)cc1[N+](=O)[O-]	.
CC(=O)NCCCc1nc2ccccc2n1CC(C)C	.
CC1=C(C(=O)Nc2ccc(Cl)cc2)C(c2ccc([N+](=O)[O-])cc2)n2ncnc2N1 (stereo not given)	.
Cc1c(C)n(CC(O)CNc2ccc(Br)cc2)c2ccccc12 (stereo not given)	31%
Cc1ccc(/C=C2\CS/C(=C\c3ccc(C)o3)C2=O)o1	60%
O=C(Nc1c(C(=O)Nc2ccccc2F)oc2ccccc12)c1ccccc1	.
O=C(Cn1ccc2ccccc2c1=O)NCC(=O)Nc1ccccn1	.
O=C(CCc1ccc2c(c1)OCO2)N1CCC2(CCCN(CC3CC3)C2=O)C1 (stereo not given)	.
COc1ccccc1NC(=O)C(Cc1ccccc1)N1C(=O)c2ccccc2C1=O (stereo not given)	.
CC1CCC(NC(=O)C2CCCN2S(=O)(=O)c2cccc3nsnc23)CC1 (stereo not given)	.
Cc1ccc(/C=C(\C#N)c2nc(-c3ccc([N+](=O)[O-])cc3)cs2)cc1	.
CCCCOc1ccc(CNC(=O)CN2C(=O)c3cccnc3Sc3ccccc32)cc1	.
O=C(Nc1ccc(S(=O)(=O)Nc2cccc(F)c2)cc1)c1ccc([N+](=O)[O-])cc1	.
COc1ccc(C2CC(C(F)(F)F)n3nc(C(=O)N4CCCC4)c(Cl)c3N2)cc1OC (stereo not given)	.
CC(C)(C)C(=O)/C=C(N)\C=C\c1ccccc1	37.0%
Nc1cc(C(=O)N2CCN(C3CCCCC3)C(=O)C2)ccn1	.
SMILES	ST2 IL33 inh
CC1(C)CCN2CCC(C)(C)c3c(O)ccc1c32	73%
COCCNC(=O)c1cc2cc3ccc(OC)cc3nc2o1	.
O=C(CN1C(=O)c2ccccc2C1=O)Nc1ccc(Br)cc1	34.0%
Cc1cc(C(F)(F)F)c(C#N)c(SCC(N)=O)n1	.
COc1cc(C(=O)Nc2nc(-c3ccc4c(c3)OCO4)cs2)cc(OC)c1OC	.
CSC1=N/C(=C\c2cc(Br)ccc2OCC(=O)O)C(=O)S1	.
Cc1cc(OC(=O)C2COc3ccccc3O2)cc(C)c1Cl (stereo not given)	.
O=[N+]([O-])c1ccccc1/C=C/c1ccc2cccc(O)c2n1	41%
Cc1nc(-c2ccc([N+](=O)[O-])cc2)cs1	.
Cc1c(N=Cc2ccc(N(C)C)c([N+](=O)[O-])c2)c(=O)n(-c2ccccc2)n1C	.
Cc1ccc(N(C)S(=O)(=O)c2ccc3c(c2)NC(=O)CC(=O)N3)cc1C	.
O=C(O)CCCC(=O)N1N=C(c2ccc(Br)cc2)CC1c1ccc(Cl)cc1 (stereo not given)	.
Fc1ccc2c(c1)Sc1ccccc1N2	36%
Cc1c(C(=O)N2CCC(C)CC2)oc2ccc(S(=O)(=O)N3CCCCCC3)cc12	.
COc1cc(CN2CCOCC2)cc2c1OCO2	.
O=C(O)CCCC[C@H]1SC[C@H]2NC(=O)N[C@H]21	96%
CC(=O)C1=C(O)C(=O)N(CCN2CCOCC2)C1c1ccc(Cl)cc1Cl (stereo not given)	.
CC(C)NS(=O)(=O)c1cc(NC2CCCCC2)cc(C(=O)NC2Cc3ccccc3C2)c1	30.0%
O=C(NCCc1ccccc1)c1ccc2nc3sc4c(c3c(=O)n2c1)CCCC4	.
OCCNc1ncnc2oc(-c3ccccc3)c(-c3ccccc3)c12	35.0%
COc1ccc(C2=NN(CN3C(=O)C(=O)c4ccccc43)C(c3cccc([N+](=O)[O-])c3)C2)cc1 (stereo not given)	39%
O=C(CN1CCCCCC1)N1CCCc2c1c(=O)oc1ccc(O)cc21	.
COc1ccc(-c2nccn2CCc2ccccn2)c(OC)c1	.
CC(=O)N(CN1C(=O)c2ccccc2C1=O)c1ccc(F)cc1	.
CN(Cc1ccccc1)C(=O)c1cn(C)c(=O)c2c1c1ccccc1n2C	.
SMILES	ST2 IL33 inh
N#CCc1nc(-c2ccc(-c3ccccc3)cc2)cs1	.
O=C(CCOc1ccccc1)Nc1ccnn1C1CCN(C(=O)C2=CCCCC2)CC1	.
CN(C)c1ncccc1CNC(=O)Cc1ccc(O)c(F)c1	.
Nc1ccc(N2C(=O)c3ccccc3C2=O)c(Cl)c1	.
CN(Cc1ccccc1)Cc1ccccc1	.
CC(=O)N1N=C(c2ccc(Cl)cc2)OC1(C)C	.
COc1ccc2c(=O)c(Oc3ccccc3)c(C(F)(F)F)oc2c1OC	.
Cc1nc2ccccc2c(=O)n1CC(=O)NCc1ccccc1	.
COCCN1CCCC(O)(CN2CCC(Cc3ccc(F)cc3)CC2)C1=O (stereo not given)	.
O=c1cc(-c2ccc(O)cc2)oc2ccccc12	.
Cc1cc(Br)c2c(c1)=C(c1sc(Nc3ccccc3Cl)nc1O)C(=O)N=2	.
C(=C\c1ccccc1)/Sc1ccc2ccccc2n1	34%
CC(C)NC(=O)C1CCN(S(=O)(=O)N2CCCC2)CC1	.
COc1ccc(CC(=O)Nc2ccccc2Br)cc1	.
CC1=C(C(=O)Nc2cccnc2)C(c2cccnc2)n2nc(SCc3ccccc3F)nc2N1 (stereo not given)	.
COc1ccc(OCCOc2cccc(C=O)c2)cc1	.
COc1cc(NC(=S)N[C@H]2CO[C@H]3[C@@H]2OC[C@H]3OC(=O)Nc2ccc(C(C)=O)cc2)cc(OC)c1	.
CCc1ccc(S(=O)(=O)N2CCSC2c2cccc([N+](=O)[O-])c2)cc1 (stereo not given)	.
Brc1cnc2nc(COc3ccccc3)[nH]c2c1	35%
CC(=O)c1cc2c(cc1NC(=O)c1ccccc1Br)OCCO2	.
COc1cc(NC(=O)c2ccc(-c3ccccc3)cc2)c(OC)cc1Cl	.
COc1ccc(NC(=O)C2CC(=O)N(c3ccccc3Cl)C2)cc1 (stereo not given)	.
O=C1C(=O)N(CN2CCCCCC2)c2ccccc21	42.0%
CCn1c(C2CCN(C(=O)Cc3nonc3C)CC2)nn(C)c1=O	.
O=C(Nc1ccc(Cl)cc1)c1cnccn1	.
COCC1OC(OC2OC(=O)C(C(O)c3ccccc3)=C2c2ccccc2)C(NC(C)=O)C(O)C1O (stereo not given)	.
COc1ccccc1Oc1nc2c(c(=O)n(C)c(=O)n2C)n1Cc1ccccc1F	31%
O=C(Nc1ccc(I)cc1)c1ccco1	.
COc1ccc(OCC(=O)O)cc1	.
COc1ccc2c(=O)c(Oc3ccccc3)c(C)oc2c1OC	30%
